Hit rate of the full screen: of about 33,000 compounds, about 70 (0.2%) were called active. Rule as the data show it: active = inhibition above about 30%; inactive = the rest. Only a sample is shown.

Chain of Coagulation factor XII (Homo sapiens) (P00748 20-372 limits assumed): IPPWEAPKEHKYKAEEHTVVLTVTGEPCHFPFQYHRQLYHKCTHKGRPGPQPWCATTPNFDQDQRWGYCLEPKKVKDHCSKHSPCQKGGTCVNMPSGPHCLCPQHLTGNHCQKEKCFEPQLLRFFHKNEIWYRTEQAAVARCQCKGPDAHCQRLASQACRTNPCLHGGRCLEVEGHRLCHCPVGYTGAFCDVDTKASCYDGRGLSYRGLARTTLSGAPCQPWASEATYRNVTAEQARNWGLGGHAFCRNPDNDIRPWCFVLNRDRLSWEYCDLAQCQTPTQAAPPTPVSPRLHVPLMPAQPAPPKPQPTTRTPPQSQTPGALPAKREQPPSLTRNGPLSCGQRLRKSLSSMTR
Chain of Coagulation factor XII (Homo sapiens) (P00748 373-615 limits assumed): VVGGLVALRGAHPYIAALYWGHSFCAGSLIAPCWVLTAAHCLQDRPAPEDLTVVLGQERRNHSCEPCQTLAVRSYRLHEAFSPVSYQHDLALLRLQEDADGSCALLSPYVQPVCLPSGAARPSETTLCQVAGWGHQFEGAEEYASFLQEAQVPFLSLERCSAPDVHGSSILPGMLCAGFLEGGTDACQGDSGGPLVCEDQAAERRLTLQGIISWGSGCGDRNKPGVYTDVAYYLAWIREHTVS

This assay concerns the target Coagulation factor XII (Homo sapiens) (UniProt P00748). In words: human FXIIa protease inhibitors, primary screen, biochemical, single well (AID 701).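 Also: 0% = enzyme with vehicle only and 100% = no enzyme blank.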 Particulars: purified human FXIIa, AMC substrate fluorescence, 2 h; at 10 µM; hits give high values.
Regarding `COc1cc2c(cc1OC)C(C(=O)NCc1ccco1)C1c3ccccc3CCN1C2=O` (configuration not stated), the inhibition is 7.77% (inactive). As to `COCCN(C(=O)c1ccco1)c1nnc(-c2ccc(OC)cc2)s1`, the inhibition was 7.18% (inactive). The figure for `CCCCN1C(=O)CC(N2CCOCC2)C1=O` (configuration not stated) is 4.3% (inactive); for `Cc1cccc(NC(=O)Cn2cc(C(=O)c3ccco3)c3ccccc32)c1` it is -10.1% (inactive). On to `Cc1ccc(N(CC(=O)Nc2cc(C)cc(C)c2)S(=O)(=O)c2cccc3nonc23)cc1`, for which the inhibition is 17.2% (inactive). On to `COc1ccc(-c2cc3nc(C)c(CCC(=O)NC(C)CCc4ccco4)c(C)n3n2)c(OC)c1` (configuration not stated), for which the inhibition was -1.94% (inactive).

As for `CC1=C(C(N)=O)C(c2sccc2C)n2nnnc2N1` (configuration not stated), the inhibition is 3.63% (inactive). Take `CCOC(=O)c1nnn(-c2nonc2-n2cccc2)c1CN1CCC(C(=O)OCC)CC1`: the inhibition is 0.91% (inactive). For the compound `O=C(CC1(O)C(=O)N(CN2CCOCC2)c2ccccc21)c1ccccc1` (configuration not stated), the inhibition is -13.4% (inactive).

Consider `CCOCCCNC(=O)C(NC(=O)c1ccc(=O)[nH]c1)c1ccc(C)cc1` (configuration not stated), for which the inhibition is -13.5% (inactive). Next, `CC(O)CN(Cc1ccc(Cl)cc1)CC(C)O` (configuration not stated): 4.36% (inactive); `COc1ccc(N(CC(=O)NC2CCCCC2)S(=O)(=O)c2c(C)[nH]c(=O)[nH]c2=O)cc1`: 6% (inactive); `CC(=O)N1CCCc2cc(S(=O)(=O)CCC(=O)N3CCN(c4ccccc4)CC3)ccc21`: -16.3% (inactive). As for `O=C1CSC(c2cccc(F)c2)N1c1ccc(O)cc1` (configuration not stated), the inhibition was 20.5% (inactive). The figure for `CC(=O)c1c(C)[nH]c(C(=O)NCc2ccc(C)cc2)c1C` is 5.44% (inactive); for `Cn1c(=O)n(CCc2ccccc2)c(=O)c2c1nc1n2CCCN1c1ccccc1` it is -0.18% (inactive); for `O=C1CSC(c2ccc(Cl)cc2)N1` (configuration not stated) it is -6.79% (inactive). For the compound `OC(COc1cccc(OCC(O)CN2CCCC2)c1)CN1CCCC1` (configuration not stated), the inhibition is 1.91% (inactive). Turning to `COc1cccc(NC(=O)Cc2ccc(C)cc2)c1`, the inhibition was 3.98% (inactive).

On to `COc1cc(CC(=O)NCc2cccs2)cc(OC)c1OC`, for which the inhibition was 12% (inactive).

As to `Brc1ccc(Nc2c3c(nc4ncnn24)CCC3)cc1`, the inhibition is -0.85% (inactive). As for `CCN1CCN(C(c2cccnc2)c2cc(Cl)c3cccnc3c2O)CC1` (configuration not stated), the inhibition is 11.8% (inactive). On to `O=S(=O)(NCCNS(=O)(=O)c1ccccc1)c1ccccc1`, for which the inhibition was 15.1% (inactive). Next, `CCC(=O)NC(Nc1cc(C)ccn1)(C(F)(F)F)C(F)(F)F`: 5.79% (inactive); `CCCNC(=O)c1ccccc1NC(=O)CSCc1ccc(OC)cc1`: 0.92% (inactive); `CCCNC(=O)CN(Cc1ccccc1F)S(=O)(=O)c1ccc(C)cc1`: 16.6% (inactive). Next, `CC(=O)Nc1ccc(S(=O)(=O)N2CCSCC2)cc1`: 3.77% (inactive); `Cc1cc(SCC(=O)c2ccccc2)nc(SCC(=O)c2ccccc2)n1`: -15.6% (inactive); `Cc1ccc(CCN2CC(C(=O)O)CC2=O)cc1` (configuration not stated): 9.91% (inactive). Next, `O=C(NCCc1ccccc1)c1ccc(OCCOc2ccccc2)cc1`: 5.87% (inactive); `CCOC(=O)c1[nH]cnc1C(=O)NC1CCCCC1`: 1.72% (inactive); `COCCn1c(SCc2nc3cc(OC)c(OC)cc3c(=O)[nH]2)nnc1-c1ccncc1`: 3.73% (inactive).

For the compound `Cn1nnnc1SCC(=O)Nc1ccccc1C(=O)NC1CC1`, the inhibition was -1.23% (inactive). As to `O=S(=O)(N1CCCCC1)N1CCNCC1`, the inhibition was 4.16% (inactive). For the compound `Cc1cc(C(=O)OC(C)C(=O)Nc2cccc(S(=O)(=O)N3CCOCC3)c2)c(C)o1` (configuration not stated), the inhibition was 8.04% (inactive). Next, `CCn1c(SCC(=O)Nc2ccc(OC)c(OC)c2)nnc1-c1c[nH]c2ccccc12`: 5.25% (inactive); `COc1cc(OC)cc(-c2cc3nc(C4CCN(C(=O)OC(C)(C)C)CC4)cc(=O)n3[nH]2)c1`: -5.3% (inactive). On to `COc1ccc(C2=NOC3(CC(=O)N(c4ccc(Cl)cc4)C3=O)C2)c(OC)c1` (configuration not stated), for which the inhibition was -13.9% (inactive). `Cc1cccc(-n2ncc3c(N4CCc5ccccc54)ncnc32)c1`: the inhibition was 4.16% (inactive). Regarding `Cn1ccs/c1=N\S(=O)(=O)c1ccc(C(C)(C)C)cc1`, the inhibition is 6.13% (inactive). Next, `CC(CN1CCOCC1)c1ccccc1` (configuration not stated): 7.84% (inactive). The figure for `CCn1c(=O)c(=O)n(CC)c2cc(S(=O)(=O)N3CCc4ccccc43)ccc21` is 8.33% (inactive); for `COc1ccc(OCCCON2C(=O)c3ccccc3C2=O)cc1` it is 3.44% (inactive). As for `Cc1ccc(OCC(=O)N/N=C\c2ccco2)c(C)c1`, the inhibition was 5.38% (inactive). The figure for `CCOCCOC(=O)C1=C(C)N(C)C(=O)NC1c1ccccc1F` (configuration not stated) is 2.69% (inactive); for `O=C(NCc1ccccc1)C1CCCN(S(=O)(=O)c2cccs2)C1` (configuration not stated) it is 3.39% (inactive); for `O=C(Nc1cc(-c2nn(CC(=O)N3CCCCC3)c(=O)c3ccccc23)ccc1N1CCOCC1)c1ccc(Cl)cc1` it is -11% (inactive). Next, `CC1CCCCC1NC(=O)C1CCCN1S(=O)(=O)c1cccc2nsnc12` (configuration not stated): 10.7% (inactive); `CC1CC(C)CN(C(=O)CSc2nnc(CSc3ncccn3)n2C)C1` (configuration not stated): 1.36% (inactive); `CCn1c(C)nc2cc(C(=O)NNS(=O)(=O)c3ccc(C)cc3C)ccc21`: 5.64% (inactive). With `COc1ccc(-n2c(C)csc2=S)cc1`, the inhibition was 1.97% (inactive).

For the compound `CCCCCN1CC(O)=C(c2ccccc2)C1=N`, the inhibition was -12.2% (inactive). In the case of `O=C(Nc1cc2ccccc2oc1=O)C1CCCCC1`, the inhibition was 6% (inactive).

`Cc1nnc(SCC(=O)N2CCc3ccccc3C2)s1`: the inhibition was -10.1% (inactive). Next, `Cc1ccc(CNC(=O)CCNS(=O)(=O)c2cccc3nonc23)cc1`: 7.33% (inactive). The figure for `Cc1ccc(-n2c(CNc3ccc(F)cc3)nnc2SCC(=O)N2CCOCC2)cc1` is 0.69% (inactive). With `CCOC(=O)c1c(NC(C)=O)sc2c(O)c(Br)ccc12`, the inhibition was 5.45% (inactive). On to `CCOC(=O)CN(Cc1ccc(OC)c(OC)c1)S(=O)(=O)c1ccc(OC)cc1`, for which the inhibition was 8.43% (inactive). The figure for `CS(=O)(=O)N(CC(=O)N1CCN(Cc2ccccc2)CC1)c1ccc2c(c1)OCCO2` is 21.1% (inactive).

As to `COc1ccc(C2C(C#N)=C(/N=C/N3CCOCC3)OC3=C2C(=O)CC(C)(C)C3)cc1OC` (configuration not stated), the inhibition is 8.48% (inactive). Turning to `COC(=O)CSc1snnc1-c1ccc(Cl)c(Cl)c1`, the inhibition was 5.67% (inactive). With `Cc1nnc(OCC(=O)NCCC2=CCCCC2)c2ccccc12`, the inhibition was 11.9% (inactive). The figure for `COC(=O)C(C)n1cnc2c(nnn2-c2cccc(Cl)c2)c1=O` (configuration not stated) is 4.25% (inactive); for `C=CCNC(=O)C12CC3CC(C1)CC(C(=O)NCC=C)(C3)C2` it is 5.41% (inactive). In the case of `O=C(CNS(=O)(=O)c1ccc(Br)s1)N1CCN(C(=O)c2ccco2)CC1`, the inhibition was 5.22% (inactive). In the case of `O=c1onc(-c2cccs2)n1Cc1ccccc1`, the inhibition is 2.91% (inactive). As to `CC(=O)C1=C(C)NC(=O)NC1c1cc(Br)ccc1OCC#N` (configuration not stated), the inhibition is 6% (inactive). The figure for `CC/C(O)=N\S(=O)(=O)c1ccc(N=NN(C)C)cc1` is 12.3% (inactive); for `O=C(c1cccc(N2CCCC2=O)c1)N1CCOCC1` it is 8.03% (inactive).

With `O=C(NCCCN1CCCCC1)c1ccc2c(c1)NC(=O)C(N1CCOCC1)S2` (configuration not stated), the inhibition is 2.66% (inactive). In the case of `COc1ccccc1CNS(=O)(=O)c1ccc(C)cc1`, the inhibition is -2.17% (inactive). With `Nn1c(SCC(=O)NC2CCCC2)nnc1-c1ccccc1F`, the inhibition is 2.89% (inactive). Next, `CC(=O)c1cccc(NC(=O)N2CCCC2C(=O)NCCc2ccccc2)c1` (configuration not stated): 6.02% (inactive). The figure for `CC(=O)c1cccc(NC(=O)C2CCCN2S(=O)(=O)c2cccc3nsnc23)c1` (configuration not stated) is -30.9% (inactive); for `COc1ccc(C(=O)NNC(=O)c2cnccn2)cc1[N+](=O)[O-]` it is 6.61% (inactive); for `CSc1ccccc1NC(=O)c1cc(C2CC2)on1` it is 5.73% (inactive). In the case of `Cc1cc(C(=O)Nc2c(C)nn(Cc3ccccc3)c2C)on1`, the inhibition is 3.84% (inactive).

As for `Cc1nnc(NCCO)c2ccccc12`, the inhibition is -0.65% (inactive).

Take `O=C(NC1CCCCC1)c1ccc(CNc2c(N3CCOCC3)c(=O)c2=O)cc1`: the inhibition is 9.25% (inactive). Next, `CCS(=O)(=O)c1ccc2oc(SCC(=O)N3c4ccccc4CC3C)nc2c1` (configuration not stated): 11.8% (inactive); `CC(NC(=O)C1CCC(CNc2c(N3CCOCC3)c(=O)c2=O)CC1)c1ccccc1` (configuration not stated): 4.59% (inactive). The figure for `Cc1ccc(OC(=O)c2ccccc2C(=O)OCC(F)(F)C(F)F)cc1` is 5.93% (inactive); for `Cc1ccc(CS(=O)(=O)CCC(=O)NC2CC2)cc1` it is 3.34% (inactive); for `O=C(OCC(=O)N1CCN(C(=O)c2ccco2)CC1)c1ccccc1Cc1ccccc1` it is 3.88% (inactive). The figure for `CC(C)CCNC(=O)CC1C(=O)N(Cc2ccccc2)C(C)c2nc3ccccc3n21` (configuration not stated) is 5.26% (inactive); for `CCCCCOC(=O)c1ccc(N2C(=O)C3C4C=CC(C4)C3C2=O)cc1` (configuration not stated) it is -10.2% (inactive). On to `O=C(N1CCOCC1)N(Cc1ccccc1)c1ccccn1`, for which the inhibition was 1.36% (inactive). In the case of `COC(=O)c1cc(OC)ccc1-c1ccc(OC)cc1`, the inhibition was 4.36% (inactive). Consider `COCCCNC(=O)CN1CCN(Cc2ccccc2Cl)C1=O`, for which the inhibition is 13.3% (inactive). `COCCNC(=O)COc1ccc(C)c(C)c1`: the inhibition was 5.6% (inactive).

For the compound `COC(=O)C1C(=O)NCC1c1ccc(C)cc1` (configuration not stated), the inhibition is 4.77% (inactive). The figure for `COc1ccc(C(=O)Nc2ccc(CN3CCOCC3)cc2)cc1` is -0.34% (inactive); for `COC(=O)c1ccccc1Sc1c(/C=N/OCc2ccc(Cl)cc2)c(C(F)(F)F)nn1C` it is 5.69% (inactive); for `CCSc1nc(-c2ccc(OC)cc2)cc(-c2ccc(OC)cc2)c1C#N` it is 12.5% (inactive).

On to `COC(=O)[C@@H](NC(=O)Nc1cc(Cl)ccc1C)C(C)C`, for which the inhibition was -0.53% (inactive). The figure for `O=C(OCC#CCSc1nnc(-c2ccncc2)o1)c1sc2ccccc2c1Cl` is -11.2% (inactive); for `O=C(Cc1c(O)c2ccccc2[nH]c1=O)NCc1ccccc1` it is -1.57% (inactive).

A word on the inhibition: it is the drop in the measured response relative to a control, in per cent.

Values taken from PubChem BioAssay AID701 (PCMD, 2007).
